This passage reports z-score and composite z-score results from PubChem BioAssay.

Active and inactive are the calls of the source.

The nature of experiment [1]: optical density shifts of acrAB sulA E. coli – strain DRC41, OD650, 48 h, E. coli filamentation inducer project, primary screen (AID 1152).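 Also: E. coli MC1000 strain DRC41 lacking acrAB efflux pump and sulA.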 The conditions noted are these: higher = more signal, called active from +8 up or from −8 down.
Experiment [2] is described as follows: probe aLefty1 binding on compound microarray – biochemical, small-molecule microarray, 635/667 nm fluorescence, primary screen (AID 1153).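 Also: score merges spot fluorescence with signal-to-noise ratio from the scanned slide images.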 The conditions noted are these: higher = more signal.
Experiment [3] can be described thus: plasmodial surface anion channel blockers, osmotic lysis – cell-based, P. falciparum Indochina, OD700, 1 h, primary screen (AID 1154). The conditions noted are these: P. falciparum Indochina infected RBC osmotic lysis, higher = more signal, called active from +8 up or from −8 down.
Experiment [4] in a line: plasmodial surface anion channel blockers, osmotic lysis – cell-based, P. falciparum Indochina, OD700, 2 h, primary screen (AID 1155).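 Also: lysis reports solute entry through the parasite surface anion channel PSAC.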 The note with it: P. falciparum Indochina infected erythrocytes, higher = more signal, called active from +8 up or from −8 down.
Experiment [5] is described as follows: changes in parasitized red cell lysis, either direction – P. falciparum Indochina, OD700, 3 h, PSAC antagonist project, primary screen (AID 1156). The note with it: P. falciparum-infected erythrocytes, osmotic lysis, higher = more signal, called active from +8 up or from −8 down.
Experiment [6] is described as follows: plasmodial surface anion channel blockers, osmotic lysis – cell-based, P. falciparum Indochina, OD700, 18 h, primary screen (AID 1157). The conditions noted are these: P. falciparum Indochina infected erythrocytes, osmotic lysis OD700, 18 h; higher = more signal, called active from +8 up or from −8 down.
Experiment [7] in a line: S6 kinase pathway phospho-S6 level changes – cell-based, A549, cytoblot, luminescence, serum-stimulated, primary screen (AID 1158).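 Also: serum-stimulated A549 lung adenocarcinoma cells; signal is phosphorylated S6 detected by cytoblot immunostaining with HRP secondary.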 The conditions noted are these: 5 h, higher = more signal.
Experiment [8] addresses NADPH oxidase 2 (Homo sapiens) (UniProt P04839). Description: compounds shifting NOX2 Amplex Red fluorescence – cell-based, HEK293-NOX2, PMA-stimulated, NOX inhibitor project, primary screen (AID 1159). Also: test concentration not given here. The note with it: 45 min, higher = more signal, called active from +8 up or from −8 down.
Experiment [9] addresses NADPH oxidase 4 (Homo sapiens) (UniProt Q9NPH5). Description: compounds shifting NOX4 Amplex Red fluorescence – cell-based, HEK293-NOX4, tetracycline-induced, NOX inhibitor project, primary screen (AID 1160). The conditions noted are these: HEK293-NOX4, Amplex Red H2O2 fluorescence, 45 min; higher = more signal, called active from +8 up or from −8 down.
The target in experiment [10] is NADPH oxidase 5 (Homo sapiens) (UniProt Q96PH1). The experiment can be described thus: compounds shifting NOX5 Amplex Red fluorescence – cell-based, HEK293-NOX5, NOX inhibitor project, primary screen (AID 1161). The conditions noted are these: HEK293-NOX5, ionomycin, 45 min, higher = more signal.
Chain of NADPH oxidase 5 (Homo sapiens) (Q96PH1 whole entry, looked up): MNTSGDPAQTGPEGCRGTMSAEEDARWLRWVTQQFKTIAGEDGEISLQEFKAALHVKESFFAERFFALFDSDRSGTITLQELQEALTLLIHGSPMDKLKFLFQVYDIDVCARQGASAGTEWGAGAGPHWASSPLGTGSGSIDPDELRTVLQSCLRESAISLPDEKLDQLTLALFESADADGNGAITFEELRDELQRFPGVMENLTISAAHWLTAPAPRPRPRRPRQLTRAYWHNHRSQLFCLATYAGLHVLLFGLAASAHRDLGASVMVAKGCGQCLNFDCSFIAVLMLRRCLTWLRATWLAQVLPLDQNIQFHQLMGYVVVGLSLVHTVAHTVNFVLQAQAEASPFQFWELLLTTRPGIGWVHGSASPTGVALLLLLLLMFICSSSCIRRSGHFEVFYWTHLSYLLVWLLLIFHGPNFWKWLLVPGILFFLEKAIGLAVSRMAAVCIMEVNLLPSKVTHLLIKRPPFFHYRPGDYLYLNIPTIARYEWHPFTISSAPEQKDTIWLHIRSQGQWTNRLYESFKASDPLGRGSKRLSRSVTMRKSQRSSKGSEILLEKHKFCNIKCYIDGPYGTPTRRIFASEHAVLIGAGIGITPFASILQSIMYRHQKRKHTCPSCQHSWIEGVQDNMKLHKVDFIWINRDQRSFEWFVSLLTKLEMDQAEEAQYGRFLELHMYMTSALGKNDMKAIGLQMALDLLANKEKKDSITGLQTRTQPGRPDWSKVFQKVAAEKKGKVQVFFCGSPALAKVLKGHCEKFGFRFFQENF
Experiment [11] is described as follows: compound effects on lung adenocarcinoma cell viability – A549, calcein-AM fluorescence, 48 h, basal, profiling panel (AID 1162). Also: test concentration not given here. The conditions noted are these: higher = more signal.
The nature of experiment [12]: compound effects on differentiated 3T3-L1 adipocyte viability – cell-based, 3T3-L1 adipocytes, calcein-AM fluorescence, 48 h, basal, profiling panel (AID 1163). Also: test concentration not given here. The note with it: 3T3-L1 adipocytes viability, higher = more signal.
Experiment [13] can be described thus: compound effects on hepatocellular carcinoma cell viability – HepG2, calcein-AM fluorescence, 48 h, basal, profiling panel (AID 1164). Also: test concentration not given here. The note with it: higher = more signal.
Experiment [14] is described as follows: compound effects on multiple myeloma cell viability – MM1S, calcein-AM fluorescence, 48 h, basal, profiling panel (AID 1165). Also: test concentration not given here. The conditions noted are these: higher = more signal.
Experiment [15] in a line: calcein-AM signal in unstimulated myeloma cells – cell-based, calcein-AM fluorescence, 48 h, PK04 Diversity Set, profiling panel (AID 1166).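 Also: cells grown under basal conditions without added stimulus; test concentration not given here.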 The conditions noted are these: RPMI8226 myeloma viability, higher = more signal.
Experiment [16] in a line: JC-1 mitochondrial signal, unstimulated HepG2 cells – cell-based, JC-1 fluorescence, 24 h, 100 nL compound, profiling panel (AID 1167). Also: test concentration not given here. The conditions noted are these: HepG2 mitochondrial potential, higher = more signal.
Experiment [17] is described as follows: JC-1 mitochondrial signal, unstimulated adipocytes – cell-based, JC-1 fluorescence, 3T3-L1 adipocytes, 24 h, 100 nL compound, profiling panel (AID 1168). Also: test concentration not given here. The note with it: JC-1 mitochondrial fluorescence, higher = more signal, called active from +8 up or from −8 down.
Experiment [18] can be described thus: JC-1 mitochondrial signal, unstimulated myeloma cells – cell-based, JC-1 fluorescence, RPMI8226, 24 h, 100 nL compound, profiling panel (AID 1169). Also: test concentration not given here. The note with it: JC-1 mitochondrial potential fluorescence, higher = more signal.
The nature of experiment [19]: JC-1 mitochondrial signal, unstimulated MM1S myeloma – cell-based, JC-1 fluorescence, 24 h, 100 nL compound, profiling panel (AID 1170). Also: test concentration not given here. The conditions noted are these: MM1S mitochondrial potential, higher = more signal.
Experiment [20] can be described thus: resazurin metabolic signal in A549 cells – cell-based, resazurin fluorescence, 24 h, PK04 Diversity Set, profiling panel (AID 1171). Also: test concentration not given here. The conditions noted are these: A549 viability, higher = more signal, called active from +8 up or from −8 down. (Alamar Blue is a resazurin reagent that responds to reducing activity.)

Chain of NADPH oxidase 2 (Homo sapiens) (P04839 whole entry, looked up): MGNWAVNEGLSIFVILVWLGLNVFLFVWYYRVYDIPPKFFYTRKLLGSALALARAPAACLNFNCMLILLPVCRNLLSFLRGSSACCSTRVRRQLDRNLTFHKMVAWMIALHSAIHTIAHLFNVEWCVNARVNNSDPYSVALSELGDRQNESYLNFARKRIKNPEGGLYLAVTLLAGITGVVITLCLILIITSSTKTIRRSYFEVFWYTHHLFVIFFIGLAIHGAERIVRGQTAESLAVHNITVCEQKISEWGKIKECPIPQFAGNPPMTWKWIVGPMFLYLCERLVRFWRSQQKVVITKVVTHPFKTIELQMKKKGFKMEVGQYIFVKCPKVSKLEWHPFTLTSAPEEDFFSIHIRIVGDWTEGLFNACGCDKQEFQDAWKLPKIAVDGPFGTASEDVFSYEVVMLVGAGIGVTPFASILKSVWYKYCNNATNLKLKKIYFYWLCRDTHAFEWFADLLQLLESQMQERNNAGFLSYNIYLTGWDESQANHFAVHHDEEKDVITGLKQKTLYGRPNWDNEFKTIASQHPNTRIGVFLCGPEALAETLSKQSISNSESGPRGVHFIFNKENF
Chain of NADPH oxidase 4 (Homo sapiens) (Q9NPH5 whole entry, looked up): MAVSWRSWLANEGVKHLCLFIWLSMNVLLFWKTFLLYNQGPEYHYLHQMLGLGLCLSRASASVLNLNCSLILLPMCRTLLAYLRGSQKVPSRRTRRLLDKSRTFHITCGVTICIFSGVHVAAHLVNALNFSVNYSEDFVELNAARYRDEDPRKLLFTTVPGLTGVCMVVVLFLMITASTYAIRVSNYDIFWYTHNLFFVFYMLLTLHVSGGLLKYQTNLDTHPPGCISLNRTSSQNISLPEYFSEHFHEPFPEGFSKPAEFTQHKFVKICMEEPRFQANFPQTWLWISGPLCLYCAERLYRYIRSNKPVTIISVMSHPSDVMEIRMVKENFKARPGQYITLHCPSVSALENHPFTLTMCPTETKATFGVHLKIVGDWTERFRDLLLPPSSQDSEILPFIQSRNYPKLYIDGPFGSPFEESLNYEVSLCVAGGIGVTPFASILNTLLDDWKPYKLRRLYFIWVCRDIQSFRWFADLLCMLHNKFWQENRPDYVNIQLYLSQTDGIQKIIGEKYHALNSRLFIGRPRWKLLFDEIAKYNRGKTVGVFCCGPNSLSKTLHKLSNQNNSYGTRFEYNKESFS

For `COc1ccc(NN2C(C(O)c3ccc(OC)cc3)C=CC3C(=O)N(C4CCCCC4)C(=O)C32)cc1` (stereo not given), the z-score was -0.625 (inactive) in [1]; 9.1 (active) in [3]; 1.69 (inactive) in [4]; 0.722 (inactive) in experiment [5]; 0.63 (inactive) in experiment [6]; -0.613 in [7]. Moreover, the z-score in [8] is -1.34 (inactive); in [9], -1.1 (inactive); in experiment [10], -2.54; in experiment [11], -0.285; in experiment [12], -1.29; in experiment [13], 1.24. Also, the z-score in experiment [14] is 0.764; in experiment [15] it was -0.512; in [16] it was -0.126; in [17], 0.0238 (inactive); in [18] it was 0.417; in experiment [19], -1.44. Moreover, the z-score in experiment [20] was 0.965 (inactive). In addition, the composite z-score in [2] is 0.0768.
For the molecule `CCCC=C(CCC)[C@@H](NC(=O)c1ccccc1)c1ccc(C(=O)OC)cc1`, the z-score in experiment [1] is 0.119 (inactive); in [3] it was -0.072 (inactive); in [4] it was 0.502 (inactive); in experiment [5], -0.0759 (inactive); in [6], -0.289 (inactive); in experiment [7] it was 3.85. The z-score in [8] was -3.83 (inactive); in experiment [9], -3.23 (inactive); in experiment [10] it was -1.45; in [11] it was -0.185; in experiment [12], 0.921; in experiment [13], -0.535. The z-score in experiment [14] is -0.355; in [15], -1.08; in [16], -1.59; in experiment [17], 0.131 (inactive); in experiment [18], -0.515; in experiment [19], -1.12. Besides, the z-score in [20] was 0.18 (inactive). This molecule also had a composite z-score in experiment [2] of 1.29.
Take `CC(C)C[C@H]1NC(=O)[C@H](Cc2ccccc2)NC(=O)[C@@]23C(=O)N[C@@H](Cc4ccccc4)C2[C@H](C)[C@@]2(C)O[C@H]2C3/C=C/C/C=C\CNC1=O` (stereo not given in full): the z-score was -1 (inactive) in [1]; 0.133 (inactive) in [3]; -0.209 (inactive) in experiment [4]; 0.0708 (inactive) in [5]; -0.308 (inactive) in experiment [6]; -0.129 in [7]. Also, the z-score in experiment [8] is 1.05 (inactive); in experiment [9] it was 0.819 (inactive); in experiment [10] it was -1.37; in [11], -0.0322; in experiment [12], 0.13; in experiment [13], -1.04. Further, the z-score is -0.356 in experiment [14]; -0.718 in [15]; -1.07 in experiment [16]; 0.0338 (inactive) in experiment [17]; 0.478 in experiment [18]; 0.704 in experiment [19]. In [20], the z-score was 0.395 (inactive). The composite z-score in experiment [2] was -0.145.
Turning to `COc1cc2c(cc1O)C(C1CC1)N(Cc1ccc([N+](=O)[O-])o1)CC2` (stereo not given), the z-score in experiment [1] was -1.03 (inactive); in experiment [3], 23.7 (active); in experiment [4], 6.01 (inactive); in [5], 0.359 (inactive); in [6], 0.892 (inactive); in experiment [7] it was 0.106. The z-score in [8] was -4.17 (inactive); in experiment [9], -2.46 (inactive); in [10], -3.45; in experiment [11] it was -0.37; in experiment [12] it was 0.393; in [13], -0.181. Further, the z-score in [14] is -0.201; in [15], 0.741; in experiment [16], -1.57; in experiment [17] it was -0.0836 (inactive); in experiment [18], -0.748; in experiment [19], 0.0309. In [20], the z-score is 0.533 (inactive). Moreover, the composite z-score in experiment [2] came to 0.0446.
Consider `O=C1C2C=CC(C(O)c3cccs3)N(Nc3ccccc3)C2C(=O)N1c1ccccc1` (stereo not given), for which the z-score in experiment [1] was -0.597 (inactive); in [3] it was 2.55 (inactive); in experiment [4], 0.52 (inactive); in experiment [5], 0.916 (inactive); in experiment [6], -0.423 (inactive); in [7], 2.34. The z-score is -2.63 (inactive) in experiment [8]; -3.57 (inactive) in experiment [9]; -3.35 in experiment [10]; -0.125 in experiment [11]; 0.715 in experiment [12]; -0.379 in experiment [13]. The z-score is 0.473 in [14]; 0.502 in experiment [15]; -1.72 in [16]; 0.673 (inactive) in experiment [17]; -0.18 in experiment [18]; -0.542 in experiment [19]. Also, the z-score in experiment [20] was -0.919 (inactive). The molecule further displayed a composite z-score in [2] of 0.328.
